Measurements: PubChem BioAssay (NCATS)
Inconclusive results are not listed. Active and inactive are the calls of the source. Calls follow the shape of the full dose curve.

Key:
[1] = Primary qHTS for Huh7 cytotoxicity: counterscreen for inhibitors of MERS-S pseudotyped particle cell entry (AID 1479147)
[2] = Primary qHTS for inhibitors of MERS-S pseudo-typed particle cell entry (AID 1479149); also: nearly all actives have a fitted effect of over 60% in size
[3] = Primary qHTS for Vero E6 cytotoxicity: counterscreen for inhibitors of SARS-S pseudo-typed particle cell entry (AID 1479150)

Measured: Potency

CC(C)(C)NC[C@H](O)COc1cccc2c1CCCC2=O
inactive: all assays above

O=C(C1CCCCC1)N1CC(=O)N2CCCc3ccccc3C2C1 (stereo unspecified)
inactive: all assays above

NC1CCN(c2nc3c(cc2F)c(=O)c(C(=O)O)cn3-c2ccc(F)cc2F)C1 (stereo unspecified)
inactive: all assays above

O=C(OCC1(COC(=O)c2cccnc2)CCCC(COC(=O)c2cccnc2)(COC(=O)c2cccnc2)C1O)c1cccnc1
inactive: all assays above

CC(=O)Nc1ccc(S(=O)(=O)Nc2cc(C)on2)cc1
inactive: all assays above

COc1ccc2c(c1)c(CC(=O)OC/C=C(\C)CC/C=C(\C)CCC=C(C)C)c(C)n2C(=O)c1ccc(Cl)cc1
inactive: all assays above

CC12CCC(CC1)C(C)(C)O2
inactive: all assays above

CCN1CC(CCN2CCOCC2)C(c2ccccc2)(c2ccccc2)C1=O (stereo unspecified)
inactive: all assays above

CCN1C(=O)NC(c2ccccc2)C1=O (stereo unspecified)
inactive: all assays above

CC1(C)S[C@@H]2[C@H](NC(=O)C(c3ccccc3)S(=O)(=O)O)C(=O)N2[C@H]1C(=O)O (stereo partly specified)
inactive: all assays above

Cc1ccnc(NS(=O)(=O)c2ccc(N)cc2)n1
inactive: all assays above

O=C(OOC(=O)c1ccccc1)c1ccccc1
inactive: all assays above

CCCCCCCCCCCC(=O)[O][Sn]([CH2]CCC)([CH2]CCC)[O]C(=O)CCCCCCCCCCC
inactive: all assays above

O=C(CCBr)N1CCN(C(=O)CCBr)CC1
inactive: all assays above

CCOC(=O)C1=C[C@@H](OC(CC)CC)[C@H](NC(C)=O)[C@@H](N)C1
inactive: all assays above

c1ccc2c(c1)CCCC2C1=NCCN1 (stereo unspecified)
inactive: all assays above

COC(=O)c1ccc(O)cc1
inactive: all assays above

O=C1[O][Bi][O]c2ccccc21
inactive: [1] inactive [at 0.573 µM] | [2] inactive [at 0.573 µM] | [3] inactive [at 0.573 µM]

CCCNC(C)C(=O)Nc1c(C)csc1C(=O)OC (stereo unspecified)
inactive: all assays above

O=C(NCC(O)CO)c1c(I)c(C(=O)NCC(O)CO)c(I)c(N(CCO)C(=O)CO)c1I (stereo unspecified)
inactive: all assays above

CNC[C@H](O)c1cccc(O)c1
inactive: all assays above

COc1c(N2C[C@@H]3CCCN[C@@H]3C2)c(F)cc2c(=O)c(C(=O)O)cn(C3CC3)c12
inactive: all assays above

O=c1c(-c2ccc(O)cc2)coc2cc(O)cc(O)c12
inactive: all assays above

CC(C)Cc1ccc(CC(=O)O)cc1
inactive: all assays above

CC(C)(C)NCC(O)c1cc(O)cc(O)c1 (stereo unspecified)
inactive: all assays above

C[C@H]1O[C@@H](n2cc(F)c(=O)[nH]c2=O)[C@H](O)[C@@H]1O
inactive: all assays above

Cc1nc2ccc(CN(C)c3ccc(C(=O)N[C@@H](CCC(=O)O)C(=O)O)s3)cc2c(=O)[nH]1
inactive: all assays above

O=C(/C=C/c1ccccc1)OCc1ccccc1
inactive: all assays above

NC(CS)C(=O)O (stereo unspecified)
inactive: all assays above

CO/N=C(/C(=O)N[C@@H]1C(=O)N2C(C(=O)[O-])=C(C[n+]3ccn4ncccc43)CS[C@H]12)c1nsc(N)n1
inactive: all assays above

CC(C)[C@H](N)C(=O)OCCOCn1cnc2c(=O)[nH]c(N)nc21
inactive: all assays above

CC(N=C(NC#N)Nc1ccncc1)C(C)(C)C (stereo unspecified)
inactive: all assays above

C[C@@H]1O[C@@H]1P(=O)(O)O
inactive: all assays above

O=C(O)CN(CCN(CC(=O)O)CC(=O)O)CCN(CC(=O)O)CC(=O)O
inactive: all assays above

O=C(NCCO[N+](=O)[O-])c1cccnc1
inactive: all assays above

CC(=O)Oc1cc(C(C)C)c(OCCN(C)C)cc1C
inactive: all assays above

NC[C@H]1O[C@H](O[C@H]2[C@H](O)[C@@H](O[C@H]3O[C@H](CO)[C@@H](O)[C@H](N)[C@H]3O)[C@H](N)C[C@@H]2N)[C@H](O)[C@@H](O)[C@@H]1O
inactive: [1] inactive [at 5.34 µM] | [2] inactive [at 5.34 µM] | [3] inactive [at 5.34 µM]

N#CSCC(=O)O
inactive: all assays above

Cc1c(N(C)CS(=O)(=O)O)c(=O)n(-c2ccccc2)n1C
inactive: all assays above

Cc1ccc(-c2ncc(Cl)cc2-c2ccc(S(C)(=O)=O)cc2)cn1
inactive: all assays above

C[N+](C)(C)CCCCCC[N+](C)(C)C
inactive: all assays above

COc1ccc(C(=O)NCc2ccc(OCCN(C)C)cc2)cc1OC
inactive: all assays above

COc1ccc(C(=O)c2ccccc2O)c(O)c1
inactive: all assays above

NCc1ccc(S(N)(=O)=O)cc1
inactive: all assays above

Cc1ccc(C(=O)C(C)CN2CCCCC2)cc1 (stereo unspecified)
inactive: all assays above

CC(C)(Sc1cc(C(C)(C)C)c(O)c(C(C)(C)C)c1)Sc1cc(C(C)(C)C)c(O)c(C(C)(C)C)c1
inactive: all assays above

CCS(=O)(=O)CCn1c([N+](=O)[O-])cnc1C
inactive: all assays above
